Targets with a hit are over-represented here; the source holds about 8,800 in all. About 0.5% of all pairs of compound and target were hits.
How the values were obtained:
Test in all cases: log2 fold change, soluble protein after heating vs DMSO (PISA); higher = thermal stabilisation; K562 lysate, 10 uM; active = over 0.2 and 3.5 SD of the protein, either way, in both replicates (recomputed)
[1] = compound: C1=CC=C(C=C1)[C@H](COC2=CC3=C(C=C2)NC(=O)N3)NC(=O)C4=CC=CN(C4=O)CC5=CC(=C(C=C5)F)F
Procedure, shortened: (§1)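 Log-two fold change in thermal stability relative to solvent controls is reported from duplicates. For each sample, crude K562 extract from dounce-homogenised pellets in PBS pH 7.4 with 1 mM MgCl2, at 1 mg/mL protein, was treated with 10 μM compound for 30 min. Aliquots heated for 3 min across 48°C-58°C were pooled, brought to 0.5% NP-40 at 4°C and cleared at 21,000xg for 90 min. The supernatant was quantified by TMTpro 16plex LC-MS/MS with channel sums equalised.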

[2] = compound: CC1=C(SC2=C1C(=N[C@H](C3=NN=C(N32)C)CC(=O)N)C4=CC=C(C=C4)Cl)C
Procedure, shortened: as §1

[3] = compound: CC1=C2C(=CC=C1)N=C(N(C2=O)C3=CC=CC=C3C)CN4C=NC5=C(N=CN=C54)N
Procedure, shortened: as §1

[4] = compound: Cc1sc2c(c1C)C(c1ccc(Cl)cc1)=N[C@@H](CC(=O)OC(C)(C)C)c1nnc(C)n1-2
Procedure, shortened: as §1

[5] = compound: c1ccc([C@@H]2C[C@H]2NC2CCNCC2)cc1
Procedure, shortened: as §1

Measured: log2 fold change

AKR1C2 (UniProt P52895)
UniProt P52895, sequence (P52895 whole entry, looked up): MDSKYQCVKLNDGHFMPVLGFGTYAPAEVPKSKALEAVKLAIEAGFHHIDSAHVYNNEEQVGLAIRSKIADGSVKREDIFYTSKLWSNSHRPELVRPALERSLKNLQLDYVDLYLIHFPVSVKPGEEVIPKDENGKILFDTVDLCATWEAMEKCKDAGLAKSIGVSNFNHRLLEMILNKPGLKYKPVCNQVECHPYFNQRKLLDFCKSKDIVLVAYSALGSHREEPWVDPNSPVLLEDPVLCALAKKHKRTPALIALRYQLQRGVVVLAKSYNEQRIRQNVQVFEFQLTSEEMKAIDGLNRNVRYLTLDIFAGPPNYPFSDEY
inactive: [1] -0.012 | [2] 0.047 | [3] 0.047 | [4] -0.184 | [5] -0.107

ACACB (UniProt O00763)
UniProt O00763, sequence (O00763 whole entry, looked up): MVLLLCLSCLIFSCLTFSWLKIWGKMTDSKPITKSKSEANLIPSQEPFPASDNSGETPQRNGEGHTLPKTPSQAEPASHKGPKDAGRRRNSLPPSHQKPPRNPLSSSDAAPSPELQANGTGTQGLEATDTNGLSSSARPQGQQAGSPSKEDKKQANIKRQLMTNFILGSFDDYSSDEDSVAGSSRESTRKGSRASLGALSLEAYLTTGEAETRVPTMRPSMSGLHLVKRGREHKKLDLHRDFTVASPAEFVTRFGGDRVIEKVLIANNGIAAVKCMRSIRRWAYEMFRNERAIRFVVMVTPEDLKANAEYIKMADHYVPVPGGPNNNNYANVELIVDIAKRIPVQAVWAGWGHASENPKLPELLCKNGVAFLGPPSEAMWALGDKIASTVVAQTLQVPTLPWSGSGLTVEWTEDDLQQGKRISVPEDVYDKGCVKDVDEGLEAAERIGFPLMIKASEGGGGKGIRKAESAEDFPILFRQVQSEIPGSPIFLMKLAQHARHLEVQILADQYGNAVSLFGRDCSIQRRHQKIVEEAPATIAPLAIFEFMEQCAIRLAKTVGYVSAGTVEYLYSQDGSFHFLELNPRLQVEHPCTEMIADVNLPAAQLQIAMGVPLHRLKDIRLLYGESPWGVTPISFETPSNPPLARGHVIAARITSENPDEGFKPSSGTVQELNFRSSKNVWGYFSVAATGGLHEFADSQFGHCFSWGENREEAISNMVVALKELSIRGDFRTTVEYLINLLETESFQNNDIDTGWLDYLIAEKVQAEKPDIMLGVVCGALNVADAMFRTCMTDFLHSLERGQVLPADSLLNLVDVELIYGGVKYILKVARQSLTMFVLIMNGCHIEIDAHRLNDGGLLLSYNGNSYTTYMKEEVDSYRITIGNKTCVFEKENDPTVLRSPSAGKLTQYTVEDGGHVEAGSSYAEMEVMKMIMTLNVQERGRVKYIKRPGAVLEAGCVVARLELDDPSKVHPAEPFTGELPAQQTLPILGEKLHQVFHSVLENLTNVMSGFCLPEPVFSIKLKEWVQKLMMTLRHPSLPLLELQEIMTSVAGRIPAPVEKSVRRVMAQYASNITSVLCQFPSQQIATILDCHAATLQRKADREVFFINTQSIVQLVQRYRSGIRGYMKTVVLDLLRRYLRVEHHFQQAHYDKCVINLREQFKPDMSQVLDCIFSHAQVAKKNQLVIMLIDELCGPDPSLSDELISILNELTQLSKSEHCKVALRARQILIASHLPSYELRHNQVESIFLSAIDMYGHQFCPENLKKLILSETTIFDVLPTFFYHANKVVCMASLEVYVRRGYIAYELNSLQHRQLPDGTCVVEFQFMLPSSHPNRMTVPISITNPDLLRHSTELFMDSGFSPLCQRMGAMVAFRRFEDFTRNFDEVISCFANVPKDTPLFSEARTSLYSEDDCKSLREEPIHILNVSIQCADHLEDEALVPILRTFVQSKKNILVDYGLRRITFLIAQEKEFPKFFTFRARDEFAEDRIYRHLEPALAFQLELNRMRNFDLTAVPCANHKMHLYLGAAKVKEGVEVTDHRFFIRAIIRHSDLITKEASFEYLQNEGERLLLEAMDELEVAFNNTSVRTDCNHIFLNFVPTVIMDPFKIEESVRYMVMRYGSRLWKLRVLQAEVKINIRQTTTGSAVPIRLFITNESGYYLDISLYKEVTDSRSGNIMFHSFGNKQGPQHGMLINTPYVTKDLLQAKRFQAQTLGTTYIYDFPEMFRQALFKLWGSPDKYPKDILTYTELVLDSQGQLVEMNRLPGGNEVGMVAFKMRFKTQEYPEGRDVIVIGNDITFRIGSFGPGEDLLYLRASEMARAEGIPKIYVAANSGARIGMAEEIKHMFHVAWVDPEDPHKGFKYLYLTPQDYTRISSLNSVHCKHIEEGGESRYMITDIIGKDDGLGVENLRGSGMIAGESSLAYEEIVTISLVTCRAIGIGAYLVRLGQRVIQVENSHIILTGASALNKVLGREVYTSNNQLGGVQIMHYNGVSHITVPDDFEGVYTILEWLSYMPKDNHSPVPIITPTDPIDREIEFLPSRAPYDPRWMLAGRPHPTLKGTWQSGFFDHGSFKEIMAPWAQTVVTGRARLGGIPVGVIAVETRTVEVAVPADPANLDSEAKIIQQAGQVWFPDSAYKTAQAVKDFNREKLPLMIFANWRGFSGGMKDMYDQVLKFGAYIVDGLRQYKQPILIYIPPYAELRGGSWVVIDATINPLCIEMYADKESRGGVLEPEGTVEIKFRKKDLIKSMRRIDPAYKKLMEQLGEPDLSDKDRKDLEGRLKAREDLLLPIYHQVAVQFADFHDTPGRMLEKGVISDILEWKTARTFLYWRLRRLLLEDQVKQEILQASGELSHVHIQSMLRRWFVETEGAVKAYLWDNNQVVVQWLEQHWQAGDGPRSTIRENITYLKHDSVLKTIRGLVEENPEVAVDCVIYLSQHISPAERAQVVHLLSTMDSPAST
inactive: [1] -0.018 | [2] 0.002 | [3] 0.01 | [4] 0.074 | [5] 0.014

ADAM17 (UniProt P78536)
UniProt P78536, sequence (P78536 whole entry, looked up): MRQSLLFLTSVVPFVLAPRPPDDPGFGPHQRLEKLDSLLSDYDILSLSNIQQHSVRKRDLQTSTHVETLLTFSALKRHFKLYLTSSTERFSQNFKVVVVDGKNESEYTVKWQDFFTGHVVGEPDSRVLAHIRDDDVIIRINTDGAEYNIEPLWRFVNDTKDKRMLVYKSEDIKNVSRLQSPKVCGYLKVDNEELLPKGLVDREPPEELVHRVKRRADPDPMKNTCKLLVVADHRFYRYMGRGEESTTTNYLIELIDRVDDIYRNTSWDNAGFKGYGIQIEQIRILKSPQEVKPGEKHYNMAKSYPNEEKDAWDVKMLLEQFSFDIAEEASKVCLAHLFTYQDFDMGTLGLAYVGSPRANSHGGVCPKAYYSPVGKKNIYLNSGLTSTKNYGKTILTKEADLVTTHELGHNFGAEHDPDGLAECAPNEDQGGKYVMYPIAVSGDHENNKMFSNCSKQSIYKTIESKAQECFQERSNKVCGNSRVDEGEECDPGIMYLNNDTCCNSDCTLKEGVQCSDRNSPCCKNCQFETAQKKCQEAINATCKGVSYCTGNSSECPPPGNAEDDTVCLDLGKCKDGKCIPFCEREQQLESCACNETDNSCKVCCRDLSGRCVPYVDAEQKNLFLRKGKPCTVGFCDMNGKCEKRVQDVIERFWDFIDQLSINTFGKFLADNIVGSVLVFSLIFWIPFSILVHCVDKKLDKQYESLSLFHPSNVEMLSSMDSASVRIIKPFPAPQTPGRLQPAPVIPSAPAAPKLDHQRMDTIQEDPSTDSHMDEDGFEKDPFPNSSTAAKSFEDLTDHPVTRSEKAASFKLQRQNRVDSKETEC
inactive: [1] -0.098 | [3] 0.093 | [4] 0.002 | [5] -0.032
active: [2] -0.251

AK4 (UniProt P27144)
UniProt P27144, sequence (P27144 whole entry, looked up): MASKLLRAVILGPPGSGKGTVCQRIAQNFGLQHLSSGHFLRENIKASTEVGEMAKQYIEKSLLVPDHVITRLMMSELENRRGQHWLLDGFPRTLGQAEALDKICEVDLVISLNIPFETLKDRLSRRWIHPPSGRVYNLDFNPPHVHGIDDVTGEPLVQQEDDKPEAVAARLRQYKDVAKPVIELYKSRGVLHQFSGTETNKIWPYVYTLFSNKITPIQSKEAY
inactive: [1] 0.025 | [2] -0.038 | [3] 0.059 | [4] 0.024 | [5] 0.026

APEX1 (UniProt P27695)
UniProt P27695, sequence (P27695 whole entry, looked up): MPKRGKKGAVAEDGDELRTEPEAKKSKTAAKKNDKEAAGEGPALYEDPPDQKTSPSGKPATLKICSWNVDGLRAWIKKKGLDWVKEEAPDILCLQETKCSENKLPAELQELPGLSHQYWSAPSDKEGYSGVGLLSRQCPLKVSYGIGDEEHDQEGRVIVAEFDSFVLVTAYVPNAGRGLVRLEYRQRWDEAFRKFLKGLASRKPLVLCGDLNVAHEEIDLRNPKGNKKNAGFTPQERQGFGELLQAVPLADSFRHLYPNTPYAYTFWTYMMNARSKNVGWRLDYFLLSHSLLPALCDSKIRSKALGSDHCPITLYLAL
inactive: [1] 0.055 | [2] 0.007 | [3] -0.007 | [4] 0.086 | [5] 0.131

AIFM2 (UniProt Q9BRQ8)
UniProt Q9BRQ8, sequence (Q9BRQ8 whole entry, looked up): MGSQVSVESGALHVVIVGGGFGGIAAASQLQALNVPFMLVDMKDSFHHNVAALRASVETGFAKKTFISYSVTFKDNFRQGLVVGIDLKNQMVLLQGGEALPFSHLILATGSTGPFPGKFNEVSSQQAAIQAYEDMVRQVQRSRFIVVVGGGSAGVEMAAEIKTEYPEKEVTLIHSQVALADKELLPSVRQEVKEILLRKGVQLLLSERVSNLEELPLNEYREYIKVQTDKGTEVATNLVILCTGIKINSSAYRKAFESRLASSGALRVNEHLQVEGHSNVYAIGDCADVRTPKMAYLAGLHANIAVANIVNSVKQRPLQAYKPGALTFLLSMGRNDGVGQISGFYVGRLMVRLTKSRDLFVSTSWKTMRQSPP
active: [1] 0.668
inactive: [2] 0.008 | [3] 0.039 | [4] -0.007 | [5] -0.1

APOB (UniProt P04114)
inactive: [1] -0.009 | [2] 0.039 | [3] 0.023 | [4] -0.168 | [5] -0.109

ABHD17A isoform 2 (UniProt Q96GS6)
UniProt Q96GS6, sequence (Q96GS6 whole entry, looked up): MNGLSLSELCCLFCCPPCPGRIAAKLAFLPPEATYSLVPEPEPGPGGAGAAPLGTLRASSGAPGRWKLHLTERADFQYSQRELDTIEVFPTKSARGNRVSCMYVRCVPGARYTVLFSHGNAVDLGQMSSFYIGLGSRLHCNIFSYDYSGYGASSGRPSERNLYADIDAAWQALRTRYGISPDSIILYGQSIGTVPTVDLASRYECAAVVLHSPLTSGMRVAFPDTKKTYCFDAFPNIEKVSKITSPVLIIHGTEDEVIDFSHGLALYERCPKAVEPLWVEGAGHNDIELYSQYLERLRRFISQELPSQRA
inactive: [1] -0.053 | [2] -0.02 | [3] 0.011 | [4] -0.025 | [5] -0.069

ARHGAP6 (UniProt O43182)
inactive: [1] -0.026 | [2] -0.023 | [3] -0.012 | [4] 0.018 | [5] 0.02

Reference: the supplement of paper PMC10849652
